Changes are numbered by the printed parent chain.
What was measured:
Experiment in all cases: protein-binding microarray (PBM); PBM: ~300 nM protein, 6 mM HEPES pH 7.8, 80 mM KCl, 0.5 mM EDTA, 0.5 mM EGTA, 6% glycerol, 35 ng/ul poly-dIdC, 1% milk, 1 h, room temperature; Ap Aiptasia and Nv Nematostella (sea anemones) / Co Capsaspora / Aq Amphimedon (sponge) / Dm Drosophila / Hu human; RHD is the Rel homology domain; high values mean tight binding
Conditions in all cases: dsDNA, one strand shown
GST-Ap-NF-kB RHD = molecular target: T1, GST-Ap-NF-kB RHD (Exaiptasia pallida (Aiptasia), UniProt A0A913YAJ5 2-422)
T1 sequence: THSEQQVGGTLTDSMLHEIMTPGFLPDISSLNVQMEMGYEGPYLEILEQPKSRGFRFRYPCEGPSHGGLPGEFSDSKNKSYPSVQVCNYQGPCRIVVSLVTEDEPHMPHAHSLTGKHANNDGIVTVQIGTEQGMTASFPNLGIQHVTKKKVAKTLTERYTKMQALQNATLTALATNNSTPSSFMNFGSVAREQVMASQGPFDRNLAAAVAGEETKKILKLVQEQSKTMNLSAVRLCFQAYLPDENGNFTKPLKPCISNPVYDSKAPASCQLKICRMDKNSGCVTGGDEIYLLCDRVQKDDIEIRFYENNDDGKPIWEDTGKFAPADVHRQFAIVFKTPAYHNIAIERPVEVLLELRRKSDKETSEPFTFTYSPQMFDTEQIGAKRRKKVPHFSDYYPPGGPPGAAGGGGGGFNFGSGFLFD

[1] = molecular target: T2, GST-Nv-NF-kB (Cys allele) (Nematostella vectensis, UniProt E5G601 2-411)
T2 sequence: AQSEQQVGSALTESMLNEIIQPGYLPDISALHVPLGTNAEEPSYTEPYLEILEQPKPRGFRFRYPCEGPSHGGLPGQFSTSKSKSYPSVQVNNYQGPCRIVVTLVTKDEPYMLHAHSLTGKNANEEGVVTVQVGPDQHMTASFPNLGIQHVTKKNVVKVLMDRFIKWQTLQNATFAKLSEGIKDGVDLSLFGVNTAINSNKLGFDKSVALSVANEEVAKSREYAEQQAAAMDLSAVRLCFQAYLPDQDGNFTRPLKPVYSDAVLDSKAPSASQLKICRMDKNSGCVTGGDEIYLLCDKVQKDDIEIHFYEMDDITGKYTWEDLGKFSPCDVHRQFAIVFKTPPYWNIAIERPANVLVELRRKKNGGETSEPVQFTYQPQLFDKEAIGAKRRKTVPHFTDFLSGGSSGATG

[2] = molecular target: T3, GST-Nv-NF-kB (Ser allele) (Nematostella vectensis, UniProt A7UNT2 2-411)
T3 sequence: T2 sequence with Q21R, C66S, S207N, E215Q, V217A, E225K, A268E, D399E

GST-Co-NF-kB = molecular target: T4, GST-Co-NF-kB (Capsaspora owczarzaki, UniProt F1ARL5 200-546)
T4 sequence: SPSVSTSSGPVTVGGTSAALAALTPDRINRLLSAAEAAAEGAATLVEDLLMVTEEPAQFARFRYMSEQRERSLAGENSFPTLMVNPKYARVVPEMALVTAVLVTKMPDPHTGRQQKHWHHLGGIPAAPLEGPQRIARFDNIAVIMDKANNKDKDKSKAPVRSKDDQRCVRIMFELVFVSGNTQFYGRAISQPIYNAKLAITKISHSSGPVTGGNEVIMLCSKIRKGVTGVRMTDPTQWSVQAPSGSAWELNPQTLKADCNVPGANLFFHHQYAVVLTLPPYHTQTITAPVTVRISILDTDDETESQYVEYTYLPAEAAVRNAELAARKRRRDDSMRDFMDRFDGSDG

GST-Aq-NF-kB = molecular target: T5, GST-Aq-NF-kB (Amphimedon queenslandica, UniProt A9Y5G7 2-389)
T5 sequence: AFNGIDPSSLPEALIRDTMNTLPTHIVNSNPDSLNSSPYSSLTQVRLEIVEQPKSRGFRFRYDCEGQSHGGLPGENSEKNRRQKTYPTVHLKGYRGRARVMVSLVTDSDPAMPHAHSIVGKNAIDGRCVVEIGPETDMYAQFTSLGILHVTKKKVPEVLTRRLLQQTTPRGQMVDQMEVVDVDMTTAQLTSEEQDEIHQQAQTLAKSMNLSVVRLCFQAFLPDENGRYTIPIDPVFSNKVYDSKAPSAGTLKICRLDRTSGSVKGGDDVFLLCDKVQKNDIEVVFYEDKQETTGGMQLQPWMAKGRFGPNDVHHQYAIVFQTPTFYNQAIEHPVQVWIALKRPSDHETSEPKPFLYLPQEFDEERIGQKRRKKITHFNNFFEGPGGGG

GST-Hu-p50 = GST-Hu-p50 (Homo sapiens, UniProt P19838 7-356)
GST-Dm-Relish = molecular target: T6, GST-Dm-Relish (Drosophila melanogaster, UniProt Q94527 99-473)
T6 sequence: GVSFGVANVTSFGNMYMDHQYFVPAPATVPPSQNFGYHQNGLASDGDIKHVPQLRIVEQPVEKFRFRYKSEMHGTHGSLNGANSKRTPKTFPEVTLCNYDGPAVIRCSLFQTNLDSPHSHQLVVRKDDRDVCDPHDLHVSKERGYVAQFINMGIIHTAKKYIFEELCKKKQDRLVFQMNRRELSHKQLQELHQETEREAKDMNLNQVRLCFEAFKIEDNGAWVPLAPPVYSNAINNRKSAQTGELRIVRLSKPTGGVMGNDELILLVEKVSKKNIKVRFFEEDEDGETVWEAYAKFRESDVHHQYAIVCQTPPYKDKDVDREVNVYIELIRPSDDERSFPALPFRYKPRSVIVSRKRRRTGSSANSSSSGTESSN

Chain of GST-Hu-p50 (P19838 7-356): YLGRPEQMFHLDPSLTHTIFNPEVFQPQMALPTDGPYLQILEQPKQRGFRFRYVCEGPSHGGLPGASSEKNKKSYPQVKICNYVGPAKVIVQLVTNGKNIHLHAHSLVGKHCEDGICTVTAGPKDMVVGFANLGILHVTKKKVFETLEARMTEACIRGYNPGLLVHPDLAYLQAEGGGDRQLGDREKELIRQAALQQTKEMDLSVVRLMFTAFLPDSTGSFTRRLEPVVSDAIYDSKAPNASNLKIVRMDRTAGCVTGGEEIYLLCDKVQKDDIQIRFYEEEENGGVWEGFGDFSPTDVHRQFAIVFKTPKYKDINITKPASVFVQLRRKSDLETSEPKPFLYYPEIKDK

Sequence	binding signal (GST-Ap-NF-kB RHD) [z-score]	binding signal [1] [z-score]	binding signal [2] [z-score]	binding signal (GST-Co-NF-kB) [z-score]	binding signal (GST-Aq-NF-kB) [z-score]	binding signal (GST-Hu-p50) [z-score]	binding signal (GST-Dm-Relish) [z-score]
CCGATTAACATCAACGGTGGGAATGATGTTAATCGGGTCTTGATTCGCTTGACGCTGCTG	1.12	1.46	1.15	2.19	2.42	1.41	
CCGATTAACATCAGAAATGCCCATGATGTTAATCGGGTCTTGATTCGCTTGACGCTGCTG					1.69	1.76	
CCGATTAACATCAAGCATTTCCCTGATGTTAATCGGGTCTTGATTCGCTTGACGCTGCTG	2.4	4.4	4.14	2.36	3.63	2.72	
CCGATTAACATCAGGGAATTGGATGATGTTAATCGGGTCTTGATTCGCTTGACGCTGCTG	2.15	3.52	3.84	1.88	2.8	1.84	
CCGATTAACATCAGCTATTTCCCTGATGTTAATCGGGTCTTGATTCGCTTGACGCTGCTG	2.08	3.01	3.4	2.17	3.31	1.83	
CCGATTAACATCAACTTTTTCCCTGATGTTAATCGGGTCTTGATTCGCTTGACGCTGCTG	2.88	4.79	6.57	5.52	3.16	2.68	
CCGATTAACATCAGGGAAAGCTATGATGTTAATCGGGTCTTGATTCGCTTGACGCTGCTG	2.11	3.99	3.57	2.65	3.54	2.53	
CCGATTAACATCAGTGGGAAAAATGATGTTAATCGGGTCTTGATTCGCTTGACGCTGCTG	2.21	3.95	4.53	4.81	2.62	3.34	
CCGATTAACATCAAGTGGGAAAATGATGTTAATCGGGTCTTGATTCGCTTGACGCTGCTG	1.71	4.11	4.29	2.91	2.08	2.66	
CCGATTAACATCAATTCCCATCCTGATGTTAATCGGGTCTTGATTCGCTTGACGCTGCTG	1.57	2.99	2.59	1.43	1.94	1.57	
CCGATTAACATCATATTTCCCCATGATGTTAATCGGGTCTTGATTCGCTTGACGCTGCTG	5.95	7.45	10.1	8.62	5.08	6.08	2.89
CCGATTAACATCAAATTCCCCCTTGATGTTAATCGGGTCTTGATTCGCTTGACGCTGCTG	9.34	10.3	11	8.93	8.5	8.06	8.62
CCGATTAACATCAAAAGTACCCCTGATGTTAATCGGGTCTTGATTCGCTTGACGCTGCTG	4.78	4.21	6.09	5.19	4.81	4.42	7.17
CCGATTAACATCAAAGTTTCCCATGATGTTAATCGGGTCTTGATTCGCTTGACGCTGCTG	2.54	4.29	3.82	4.66	4.32	3.28	2.05
CCGATTAACATCACAAACCCCCCTGATGTTAATCGGGTCTTGATTCGCTTGACGCTGCTG	6.66	4.96	6.4	3.99	5.34	6.08	7.41
CCGATTAACATCAGGGAAAGATATGATGTTAATCGGGTCTTGATTCGCTTGACGCTGCTG	2.67	4.29	4.52	4.56	5.22	3.62	
CCGATTAACATCAGGGGGAATAATGATGTTAATCGGGTCTTGATTCGCTTGACGCTGCTG	7.08	7.85	8.87	10.1	5.33	6.75	4.96
CCGATTAACATCAATAATTCCCCTGATGTTAATCGGGTCTTGATTCGCTTGACGCTGCTG	8.52	10.6	11.8	8.63	7.59	6.96	7.98
CCGATTAACATCAGAGTGGGAAATGATGTTAATCGGGTCTTGATTCGCTTGACGCTGCTG	1	2.45	1.89	2.83	1.64	2.27	
CCGATTAACATCAGGATTATCCCTGATGTTAATCGGGTCTTGATTCGCTTGACGCTGCTG	2.26	2.9	1.47	2.37	5.15	1.73	
CCGATTAACATCAAATTCCCAACTGATGTTAATCGGGTCTTGATTCGCTTGACGCTGCTG	2.17	3.56	3.7	2.15	2.22	2.66	3.39
CCGATTAACATCACGGAATCCCCTGATGTTAATCGGGTCTTGATTCGCTTGACGCTGCTG	8.93	8.59	9.68	3.45	6.48	6.67	9.36
CCGATTAACATCAGGGGAGACAATGATGTTAATCGGGTCTTGATTCGCTTGACGCTGCTG	3.1	3.18	4.37	4.18	2.2	2.14	
CCGATTAACATCAGCAAATTCCCTGATGTTAATCGGGTCTTGATTCGCTTGACGCTGCTG	3.17	5.15	5.81	2.77	4.34	4.19	4.19
CCGATTAACATCAAGGGAGTTCCTGATGTTAATCGGGTCTTGATTCGCTTGACGCTGCTG	4.53	4.56	2.92	1.22	5.71	3.7	5.02

— publication PMC5700166
